Measured values as given in PubChem BioAssay AID1159580 (chemical genetic matrix, 2015).
About 2,000 (36%) of roughly 5,500 compounds were called active. Not shown: some 18% with an inconclusive outcome. No stated cut-off is given here; in the data, active means normalized growth mostly below about 0.91 (no sharp cut-off); inconclusive means no clear call, values can overlap the other calls; inactive means mostly above about 0.92. The list shows a part of the results.

Experiment: chemical genetic growth profiling, strain panel (AID 1159580);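 further: tested at 20 µM; growth read once vehicle control cultures reached saturation at 30 °C; 1 = growth at the plate median or of vehicle wells; lower values mean less growth of the strain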
Conditions: growth OD
[1] = S. cerevisiae deletion strains, locus YCL061C, strain MRC1, active compounds read low
[2] = S. cerevisiae deletion strains, locus YHR030C, strain SLT2, active compounds read low
[3] = S. cerevisiae deletion strains, locus YJL187C, strain SWE1, active compounds read low

Measured: normalized growth

COc1cc(C(=O)NCCCCCC(=O)O)cc(OC)c1OC
inactive: S. cerevisiae deletion strains, locus YAL021C, strain ccr4, active compounds read low 0.976 | S. cerevisiae deletion strains, locus YAL026C, strain drs2, active compounds read low 0.981 | S. cerevisiae deletion strains, locus YAL030W, strain snc1, active compounds read low 0.959 | S. cerevisiae deletion strains, locus YBL061C, strain skt5, active compounds read low 0.973 | S. cerevisiae deletion strains, locus YBR009C, strain hhf1, active compounds read low 0.977 | S. cerevisiae deletion strains, locus YBR023C, strain chs3, active compounds read low 0.986 | S. cerevisiae deletion strains, locus YBR171W, strain sec66, active compounds read low 0.97 | S. cerevisiae deletion strains, locus YBR231C, strain swc5, active compounds read low 0.978 | S. cerevisiae deletion strains, locus YBR279W, strain paf1, active compounds read low 0.979 | S. cerevisiae deletion strains, locus YCL011C, strain gbp2, active compounds read low 0.977 | S. cerevisiae deletion strains, locus YCL016C, strain dcc1, active compounds read low 0.982 | [1] 0.995 | S. cerevisiae deletion strains, locus YCL069W, strain vba3, active compounds read low 0.984 | S. cerevisiae deletion strains, locus YCR088W, strain abp1, active compounds read low 0.986 | S. cerevisiae deletion strains, locus YDL005C, strain med2, active compounds read low 0.973 | S. cerevisiae deletion strains, locus YDL040C, strain nat1, active compounds read low 0.981 | S. cerevisiae deletion strains, locus YDR001C, strain nth1, active compounds read low 0.969 | S. cerevisiae deletion strains, locus YDR069C, strain doa4, active compounds read low 0.973 | S. cerevisiae deletion strains, locus YDR137W, strain rgp1, active compounds read low 0.975 | S. cerevisiae deletion strains, locus YDR159W, strain sac3, active compounds read low 0.966 | S. cerevisiae deletion strains, locus YDR195W, strain ref2 0.966 | S. cerevisiae deletion strains, locus YDR297W, strain sur2, active compounds read low 0.962 | S. cerevisiae deletion strains, locus YDR334W, strain swr1, active compounds read low 0.935 | S. cerevisiae deletion strains, locus YDR335W, strain msn5, active compounds read low 0.975 | S. cerevisiae deletion strains, locus YDR392W, strain spt3, active compounds read low 0.983 | S. cerevisiae deletion strains, locus YEL003W, strain gim4, active compounds read low 0.98 | S. cerevisiae deletion strains, locus YEL037C, strain rad23, active compounds read low 0.985 | S. cerevisiae deletion strains, locus YEL061C, strain CIN8 (second series), active compounds read low 0.974 | S. cerevisiae deletion strains, locus YER015W, strain faa2, active compounds read low 0.972 | S. cerevisiae deletion strains, locus YER016W, strain bim1, active compounds read low 0.981 | S. cerevisiae deletion strains, locus YER111C, strain swi4, active compounds read low 0.979 | S. cerevisiae deletion strains, locus YER155C, strain BEM2 (second series), active compounds read low 0.969 | S. cerevisiae deletion strains, locus YFR010W, strain ubp6, active compounds read low 0.966 | S. cerevisiae deletion strains, locus YGL167C, strain pmr1, active compounds read low 0.986 | S. cerevisiae deletion strains, locus YGL173C, strain kem1, active compounds read low 0.959 | S. cerevisiae deletion strains, locus YGL227W, strain vid30, active compounds read low 0.976 | S. cerevisiae deletion strains, locus YGL240W, strain doc1, active compounds read low 0.972 | S. cerevisiae deletion strains, locus YGL253W, strain hxk2, active compounds read low 0.986 | S. cerevisiae deletion strains, locus YHR013C, strain ard1, active compounds read low 0.973 | S. cerevisiae deletion strains, locus YHR027C, strain rpn1, active compounds read low 0.964 | [2] 0.972 | S. cerevisiae deletion strains, locus YHR079C, strain IRE1, active compounds read low 0.974 | S. cerevisiae deletion strains, locus YHR142W, strain chs7, active compounds read low 0.981 | S. cerevisiae deletion strains, locus YJL092W, strain hpr5, active compounds read low 0.994 | S. cerevisiae deletion strains, locus YJL095W, strain BCK1 (second series), active compounds read low 0.977 | S. cerevisiae deletion strains, locus YJL095W, strain BCK1, active compounds read low 1.02 | S. cerevisiae deletion strains, locus YJL115W, strain asf1, active compounds read low 0.975 | S. cerevisiae deletion strains, locus YJL129C, strain trk1, active compounds read low 0.999 | S. cerevisiae deletion strains, locus YJL154C, strain vps35, active compounds read low 0.97 | S. cerevisiae deletion strains, locus YJL164C, strain tpk1, active compounds read low 0.998 | S. cerevisiae deletion strains, locus YJL166W, strain qcr8, active compounds read low 0.974 | [3] 0.983 | S. cerevisiae deletion strains, locus YJR066W, strain TOR1, active compounds read low 0.923 | S. cerevisiae deletion strains, locus YKL160W, strain elf1, active compounds read low 0.992 | S. cerevisiae deletion strains, locus YKR026C, strain gcn3, active compounds read low 0.993 | S. cerevisiae deletion strains, locus YKR091W, strain srl3, active compounds read low 0.984 | S. cerevisiae deletion strains, locus YLL001W, strain dnm1, active compounds read low 0.998 | S. cerevisiae deletion strains, locus YLL026W, active compounds read low 0.964 | S. cerevisiae deletion strains, locus YLL041C, strain sdh2, active compounds read low 0.981 | S. cerevisiae deletion strains, locus YLR027C, strain aat2, active compounds read low 0.977 | S. cerevisiae deletion strains, locus YLR113W, strain HOG1, active compounds read low 1.01 | S. cerevisiae deletion strains, locus YLR221C, strain rsa3, active compounds read low 0.991 | S. cerevisiae deletion strains, locus YLR258W, strain gsy2, active compounds read low 0.987 | S. cerevisiae deletion strains, locus YLR262C, strain YPT6 (second series), active compounds read low 0.962 | S. cerevisiae deletion strains, locus YLR320W, strain mms22, active compounds read low 0.985 | S. cerevisiae deletion strains, locus YLR342W, strain FKS1, active compounds read low 0.985 | S. cerevisiae deletion strains, locus YLR357W, strain rsc2, active compounds read low 1.01 | S. cerevisiae deletion strains, locus YLR370C, strain arc18, active compounds read low 0.973 | S. cerevisiae deletion strains, locus YLR384C, strain iki3, active compounds read low 0.975 | S. cerevisiae deletion strains, locus YML120C, strain ndi1, active compounds read low 0.987 | S. cerevisiae deletion strains, locus YMR058W, strain fet3, active compounds read low 0.974 | S. cerevisiae deletion strains, locus YMR125W, strain sto1, active compounds read low 0.979 | S. cerevisiae deletion strains, locus YMR129W, active compounds read low 0.995 | S. cerevisiae deletion strains, locus YMR205C, strain PFK2, active compounds read low 0.968 | S. cerevisiae deletion strains, locus YMR231W, strain pep5, active compounds read low 0.991 | S. cerevisiae deletion strains, locus YNL071W, strain lat1, active compounds read low 0.985 | S. cerevisiae deletion strains, locus YNL183C, strain NPR1, active compounds read low 0.935 | S. cerevisiae deletion strains, locus YNL209W, strain ssb2, active compounds read low 0.977 | S. cerevisiae deletion strains, locus YNL248C, strain rpa49, active compounds read low 0.986 | S. cerevisiae deletion strains, locus YNL322C, strain KRE1 (second series), active compounds read low 0.966 | S. cerevisiae deletion strains, locus YNR049C, strain mso1, active compounds read low 0.976 | S. cerevisiae deletion strains, locus YOR001W, strain rrp6, active compounds read low 0.977 | S. cerevisiae deletion strains, locus YOR070C, strain gyp1, active compounds read low 0.978 | S. cerevisiae deletion strains, locus YOR080W, strain dia2, active compounds read low 0.974 | S. cerevisiae deletion strains, locus YOR083W, strain WHI5, active compounds read low 0.98 | S. cerevisiae deletion strains, locus YOR106W, strain vam3, active compounds read low 0.979 | S. cerevisiae deletion strains, locus YOR231W, strain MKK1, active compounds read low 0.99 | S. cerevisiae deletion strains, locus YOR265W, strain rbl2, active compounds read low 0.973 | S. cerevisiae deletion strains, locus YOR270C, strain vph1, active compounds read low 0.996 | S. cerevisiae deletion strains, locus YOR290C, strain snf2, active compounds read low 0.976 | S. cerevisiae deletion strains, locus YPL051W, strain arl3, active compounds read low 0.988 | S. cerevisiae deletion strains, locus YPL078C, strain atp4, active compounds read low 0.98 | S. cerevisiae deletion strains, locus YPL106C, strain sse1, active compounds read low 0.916 | S. cerevisiae deletion strains, locus YPL240C, strain hsp82, active compounds read low 0.982 | S. cerevisiae deletion strains, locus YPL256C, strain CLN2, active compounds read low 0.93

CC(OCc1ccccc1)C(NC(=O)OC(C)(C)C)C(N)=O (centres undefined)
inactive: S. cerevisiae deletion strains, locus YAL013W, strain DEP1, active compounds read low 0.998 | S. cerevisiae deletion strains, locus YBR229C, strain ROT2, active compounds read low 0.994 | [1] 0.993 | S. cerevisiae deletion strains, locus YDL101C, strain DUN1, active compounds read low 0.993 | S. cerevisiae deletion strains, locus YDL134C, strain PPH21, active compounds read low 0.994 | S. cerevisiae deletion strains, locus YDR150W, strain NUM1, active compounds read low 0.985 | S. cerevisiae deletion strains, locus YEL061C, strain CIN8, active compounds read low 0.988 | S. cerevisiae deletion strains, locus YGR078C, strain PAC10, active compounds read low 0.997 | [2] 0.903 | S. cerevisiae deletion strains, locus YHR087W, strain rtc3, active compounds read low 0.988 | [3] 1 | S. cerevisiae deletion strains, locus YJR043C, strain POL32, active compounds read low 0.974 | S. cerevisiae deletion strains, locus YJR075W, strain HOC1, active compounds read low 1.02 | S. cerevisiae deletion strains, locus YLR039C, strain RIC1, active compounds read low 0.977 | S. cerevisiae deletion strains, locus YLR058C, strain SHM2 (second series), active compounds read low 1 | S. cerevisiae deletion strains, locus YLR085C, strain ARP6, active compounds read low 1.02 | S. cerevisiae deletion strains, locus YLR262C, strain YPT6, active compounds read low 0.864 | S. cerevisiae deletion strains, locus YML094W, strain GIM5, active compounds read low 1.04 | S. cerevisiae deletion strains, locus YMR219W, strain ESC1, active compounds read low 0.991 | S. cerevisiae deletion strains, locus YMR263W, strain SAP30, active compounds read low 0.976 | S. cerevisiae deletion strains, locus YMR307W, strain GAS1, active compounds read low 1.07 | S. cerevisiae deletion strains, locus YNL153C, strain GIM3, active compounds read low 0.998 | S. cerevisiae deletion strains, locus YNL298W, strain CLA4 (second series), active compounds read low 0.974 | S. cerevisiae deletion strains, locus YNL322C, strain KRE1, active compounds read low 0.985 | S. cerevisiae deletion strains, locus YNR030W, strain Alg12, active compounds read low 0.961 | S. cerevisiae deletion strains, locus YPL055C, strain LGE1, active compounds read low 1.02 | S. cerevisiae deletion strains, locus YPL241C, strain CIN2, active compounds read low 1 | S. cerevisiae deletion strains, locus YPR135W, strain CTF4, active compounds read low 0.9 | S. cerevisiae strains, strain wild type, active compounds read low 0.971
